From PubChem BioAssay (NCATS)
Results filed as inconclusive are left out. Calls of active or inactive are those of the source. The call rests on the fitted dose curve; in most records, active means well fitted curve in the direction sought with a large enough effect; inconclusive means small, poorly fitted or top-dose-only effect, or another doubt; inactive means no such curve, though single readings can be large; an effect the other way counts as inactive or inconclusive.

Tests used:
[1] = target: Nuclear receptor subfamily 1 group I member 3 (Homo sapiens) (UniProt Q14994); test: qHTS for Constitutive Androstane Receptor (CAR) Antagonist screened against the NCATS CANVASS Library (AID 1347372);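 further: cells stimulated with 50 nM CITCO agonist so inhibition reflects antagonism; luciferase from CYP2B6 promoter reporter driven by hCAR in HepG2 cells; series mostly up to about 46 µM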
Procedure, shortened: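 Cells were seeded and left 4hr to attach, then received compound at 11 concentrations and 50 nM CITCO. Following 24hr incubation, fluorescence viability and luciferase luminescence were read sequentially.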

[2] = target: Nuclear receptor subfamily 1 group I member 3 (Homo sapiens) (UniProt Q14994); test: qHTS for Constitutive Androstane Receptor (CAR) Agonist screened against the NCATS CANVASS Library (AID 1347373);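 further: every well also contained 1.5 µM PK11195 alongside the test compound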
Procedure, shortened: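 Cells were plated and allowed to attach for 4hr, then dosed with compound in an 11-point series alongside 1.5uM PK11195. After 24hr at 37C, viability was measured fluorometrically and CAR-driven CYP2B6 reporter luminescence was recorded.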

[3] = qHTS for Hypoxia signaling pathway (HIF-1) antagonists against the NCATS CANVASS Library (AID 1347374); conditions: HRE-bla ME-180 cells, HIF-1 beta-lactamase reporter, CoCl2; further: potency means the concentration at half of the fitted maximal effect; nearly all actives have a fitted effect of over 60% in size
Procedure, shortened: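 Antagonism scored as loss of CoCl2-driven (60 uM stock added) HRE beta-lactamase signal, read by CCF4 FRET at 460/530 nm. Compounds were tested in an 11-point series on ME-180 reporter cells for 17 hrs at 37C, with parallel CellTiter-Glo cytotoxicity.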

[4] = qHTS for Hypoxia signaling pathway (HIF-1) agonists against the NCATS CANVASS Library (AID 1347375)
Procedure, shortened: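 Cells plated and rested 5 h, compounds pinned in DMSO across 11 concentrations, incubated 17 h at 37C, loaded with CCF4-AM for 2 h, fluorescence read at 460 and 530 nm, then CellTiter-Glo luminescence measured for viability and normalization.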

[5] = 10-beta competent E. coli microbial cell viability qHTS against the NCATS CANVASS Library (AID 1347376); further: series mostly up to about 46 µM
Procedure, shortened: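 Bacterial suspension diluted to 0.2 OD was dosed with compounds, 11-point series, then held overnight at 37C. BacTiter-Glo reagent was added, and after 20 min at room temperature ATP-dependent luminescence was measured.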

[6] = DH5-alpha competent E. coli microbial cell viability qHTS against the NCATS CANVASS Library (AID 1347377)
Procedure, shortened: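 Bacteria were dispensed at 0.2 OD, then compounds were pin-transferred. Plates were incubated overnight at 37C, after which BacTiter-Glo was added and luminescence measured 20 min later.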

[7] = qHTS for H2AX Agonists against the NCATS CANVASS Library (AID 1347378);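 further: phospho-H2AX S139 level in CHO-K1 lysates by TR-FRET emission ratio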
Procedure, shortened: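 Following overnight seeding, CHO-K1 cells are incubated with a concentration series of compound for 3 hr at 37C (final DMSO 0.76%). Cells are then lysed, detection antibodies added, and emission ratio 665/620 nm recorded after 24 hr at room temperature.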

[8] = qHTS for Inflammasome Signaling Inhibitors: IL-1-beta AlphaLISA screen against the NCATS CANVASS Library (AID 1347379); conditions: outcome: dose series up to 57.5 µM;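 further: human THP-1 cells primed with LPS then triggered with ATP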
Procedure, shortened: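 Secreted IL-1B from human THP-1 cells quantified by AlphaLISA 16 hr after compound addition (final up to 57.5 uM). A 1 hr compound pretreatment preceded inflammasome activation with 250 ng/mL LPS plus 1.25 mM ATP (final).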

[9] = Inflammasome Signaling qHTS Counterscreen: IL-1-beta AlphaLISA counterscreen against the NCATS CANVASS Library (AID 1347381);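 further: cell-free check with purified IL-1β in medium and no THP-1 cells; series mostly up to about 57 µM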
Procedure, shortened: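 Purified IL-1-beta (4 pg/well) + compound, 11-pt conc. series; acceptor beads 6 ug/mL + biotin-Ab 0.6 nM final, 1 h RT; SA-donor 24 ug/ml final, 30 min dark RT; read ex 680/em 615.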

[10] = Cytotoxicity qHTS for assessment of Hepg2 cells membrane integrity screened against the NCATS CANVASS Library (AID 1347387)
Procedure, shortened: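 Cells were seeded at 2000 per well and left overnight to attach. Compounds were pin-transferred to give 0.59 nM - 46 uM in an 11-point series and incubated 5 hr at 37C. CytoTox-ONE reagent was added and, after 10 min at room temperature, fluorescence (ex 560, em 590 nm) was read.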

[11] = qHTS for Activators of p53 Stress Response Pathway screened against the NCATS CANVASS Library (AID 1347388)
Procedure, shortened: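 p53RE-bla HCT-116 cells (4000/well) were plated 5 h at 37C, exposed to compounds for 16 h at 37C over an 11-point concentration series, then loaded with CCF4 for 2 h at room temperature; 460/530 nm emission ratio read.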

[12] = qHTS assay for small molecule disruptors of mitochondrial membrane potential screened against the NCATS CANVASS Library (AID 1347389); further: series mostly up to about 46 µM; nearly all actives have a fitted effect of over 60% in size
Procedure, shortened: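 Mitochondrial depolarization in HepG2 cells is scored as a falling aggregate-to-monomer fluorescence ratio after 1 hr compound exposure and 30 min staining with Mito-MPS dye at 37C, each compound tested as an 11-point titration.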

[13] = Secretion counterscreen for inhibitors of the SERCaMP assay screened against the NCATS CANVASS Library (AID 1347390);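 further: light from luciferase secreted into medium read as a measure of general secretion; series mostly up to about 77 µM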
Procedure, shortened: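 Counterscreen identifying compounds that disrupt secretion, using SH-SY5Y cells with a constitutively secreted Gaussia luciferase reporter. A 20 h compound exposure (top 77 uM) precedes luminescent detection with coelenterazine.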

[14] = qHTS for activators of Nrf2/ARE signaling pathway screened against the NCATS CANVASS Library (AID 1347391); further: nearly all actives have a fitted effect of over 60% in size
Procedure, shortened: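 Beta-lactamase reporter signal, read as 460 and 530 nm emission under 405 nm excitation after 2 h CCF4 loading, reflected ARE activation in HepG2 cells treated 16 h with an 11-point series.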

[15] = qHTS for activators of dead-cell proteases activity screened against the NCATS CANVASS Library (AID 1347392);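 further: luminescence from protease leaking out of membrane-damaged cells cleaving impermeant substrate; rising signal means more cytotoxicity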
Procedure, shortened: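 Cytotoxicity in HepG2 cells was assessed by released protease cleaving AAF-aminoluciferin, with luminescence as signal. Exposure lasted 5 h at 37C across an 11-point series.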

[16] = Vero-766 cells viability qHTS against the NCATS CANVASS Library: Counterscreen for Zika virus inhibition assay (AID 1347394); further: series mostly up to about 46 µM; nearly all actives have a fitted effect of over 60% in size
Procedure, shortened: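 This cytotoxicity counterscreen uses African green monkey Vero 766 cells in the absence of Zika virus. Compounds are incubated with cells for 72 h, and ATP-based luminescence reports viability.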

[17] = qHTS for inhibitors of Wild type Zika virus screened against the NCATS CANVASS Library (AID 1347396);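 further: ATP luminescence of surviving cells so rescue from viral cell killing; series mostly up to about 46 µM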
Procedure, shortened: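 Using ATP-based luminescence (CellTiter Glo), this screen scores rescue of Vero 766 cells from wild-type Zika killing at 72 h post-infection. Compounds are tested in a concentration series.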

[18] = Viability qHTS for inhibitors of the SERCaMP assay screened against the NCATS CANVASS Library (AID 1347400); further: series mostly up to about 92 µM; nearly all actives have a fitted effect of over 70% in size
Procedure, shortened: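 Seed SH-SY5Y-GLuc SERCaMP MJH297 cells at 1000 per well, incubate 4 h, add compounds across an 11-point range, incubate 48 h at 37C, then add CellTiter-Glo and read luminescence.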

[19] = qHTS for Antimalaria activity screened against the NCATS CANVASS Library (AID 1347380);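 further: Plasmodium falciparum strain Dd2 asexual parasites grown in red blood cells; series mostly up to about 29 µM; nearly all actives have a fitted effect of over 40% in size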
Procedure, shortened: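 Compounds are titrated over 11 concentrations onto Dd2 parasite cultures (0.3% parasitemia, 2.5% hematocrit). Growth over 72 h at 37C in low oxygen is measured as SYBR Green DNA fluorescence after lysis.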

[20] = qHTS for inhibitors of ER calcium dysfunction: SERCaMP assay screened against the NCATS CANVASS Library (AID 1347393); further: nearly all actives have a fitted effect of over 40% in size; further: potency means the concentration at half of the fitted maximal effect
Procedure, shortened: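 qHTS in SH-SY5Y reporter cells: 16 h compound pretreatment, 4 h thapsigargin, then secreted Gaussia luciferase measured by luminescence.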

Measured: Potency

Sequence of Nuclear receptor subfamily 1 group I member 3 (Homo sapiens) (Q14994 whole entry, looked up): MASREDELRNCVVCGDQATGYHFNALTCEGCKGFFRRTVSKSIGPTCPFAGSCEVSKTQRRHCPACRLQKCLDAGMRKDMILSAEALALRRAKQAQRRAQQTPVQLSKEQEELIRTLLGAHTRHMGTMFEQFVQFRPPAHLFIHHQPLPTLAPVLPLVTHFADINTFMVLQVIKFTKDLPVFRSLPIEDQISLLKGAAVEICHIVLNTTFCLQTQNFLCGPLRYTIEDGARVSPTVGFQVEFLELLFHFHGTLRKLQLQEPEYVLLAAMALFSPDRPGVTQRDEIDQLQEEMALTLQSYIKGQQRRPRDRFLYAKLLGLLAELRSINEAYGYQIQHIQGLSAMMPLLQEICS

O=C(O)C(O)Cc1ccc(O)c(O)c1 (centres undefined)
inactive: [1] | [2] | [4] | [5] | [6] | [7] | [8] | [9] | [10] | [11] | [12] | [13] | [14] | [15] | [16] | [17] | [18]
active: [3] 8.38 µM

COC(=O)[C@@H]1[C@H]2C[C@H]3c4[nH]c5ccccc5c4CCN3C[C@@H]2CC[C@@H]1O
active: [20] 30.5 µM
inactive: [1] | [2] | [5] | [6] | [7] | [8] | [19] | [9] | [10] | [11] | [12] | [13] | [14] | [15] | [16] | [17] | [18]

O=c1cc(-c2ccccc2)oc2cc(O)c(O)c(O)c12
inactive: [1] | [2] | [4] | [5] | [7] | [8] | [19] | [9] | [10] | [11] | [12] | [13] | [14] | [15] | [20] | [16] | [17] | [18]
